What all share (conditions): 25 µM; exposure: 24-48 hpf
Experiment [1] has as its system Danio rerio Tg(wt1b:EGFP) embryo, pronephros. The experiment is described as follows: glomerular separation, fold change vs DMSO control; higher = glomeruli further apart (abnormal). A digest of the protocol:
(§1)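 Dechorionated Tg(wt1b:EGFP) zebrafish embryos were incubated at 28.5°C from 24 to 48 hpf with 25 μM compound in HEPES-buffered E3 containing 0.5% DMSO and 0.003% PTU. Distances and angles between 16 manually set points on maximum projections of dorsal pronephros images were measured in Fiji, with values over 2 SD from the feature mean excluded. Each feature is a fold change relative to the mean of same-day DMSO-treated embryos.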

For experiment [2] the test system is unchanged. The experiment is described as follows: glomerular width (mean of left and right), fold change vs DMSO control; higher = wider glomerulus. An outline of the steps:
as §1

Experiment [3] shares this test system. The experiment is described as follows: fraction of imaged embryos annotated as normal kidney; higher = less nephrotoxic; extreme values may be limits of the assay. An outline of the steps: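 From 24 to 48 hpf at 28.5°C, dechorionated Tg(wt1b:EGFP) zebrafish embryos in 12-well plates were kept in 5 mM HEPES-buffered E3 with 0.003% PTU, 0.5% DMSO and 25 μM compound. Pronephroi were imaged by widefield fluorescence at 470 nm and judged by eye from maximum projections. Reported is the proportion of embryos per treatment in the normal-kidney category.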

Experiment [4] shares this test system. The experiment is described as follows: pronephric angle neck segment to proximal convoluted tubule (mean of left and right), fold change vs DMSO control; higher = larger pronephric angle. A digest of the protocol:
as §1

Where a name gives a salt, the structure may show the parent alone. ± gives the standard deviation or the standard deviation of the averaged measurements.

In turn, `CC(=O)OCC1=C(C(=O)O)N2C(=O)[C@@H](N)[C@H]2SC1` [Cephalosporanic acid, 7-amino] displayed a glomerular separation in experiment [1] of 0.819 ± 0.17. The same molecule yielded a glomerular width in experiment [2] of 1.136 ± 0.0094. The “fraction of imaged embryos annotated as normal kidney” value (“fraction of imaged embryos annotated” for short) in experiment [3] amounted to 1. In experiment [4], the “pronephric angle neck segment” value was 0.977 ± 0.06.

In experiment [1], `O=C1CC[C@@]2(O)[C@H]3Cc4ccc(O)c5c4[C@@]2(CCN3CC2CC2)[C@H]1O5` [Naltrexone hydrochloride dihydrate] yielded a glomerular separation of 0.749 ± 0.22. The molecule further returned a glomerular width in experiment [2] of 1.124 ± 0.0082. In addition, the “fraction of imaged embryos annotated” value in experiment [3] stood at 0.833. In addition, in experiment [4], the “pronephric angle neck segment” value was determined as 1.03 ± 0.058.

On to `NC(=O)CN1CCCC1=O` [Piracetam], for which the glomerular separation in experiment [1] stood at 0.815 ± 0.17. Also, the glomerular width in experiment [2] came out at 1.08 ± 0.032. The “fraction of imaged embryos annotated” value in experiment [3] stood at 0.917. For the same molecule, the “pronephric angle neck segment” value in experiment [4] was found to be 0.914 ± 0.051.

The molecule `Oc1ccc2c3c1O[C@H]1[C@@H](O)CC[C@@]4(O)[C@@H](C2)N(CC2CCC2)CC[C@]314` [Nalbuphine hydrochloride] yielded a glomerular separation in experiment [1] of 0.874 ± 0.27. In experiment [2], this molecule came in with a glomerular width of 1 ± 0.033. Further, the “fraction of imaged embryos annotated” value in experiment [3] is 0.75. Further, the “pronephric angle neck segment” value in experiment [4] worked out at 1.04 ± 0.0056.

For the origin of these results see the supplement of paper PMC7366291.
